Measured values from ChEMBL document CHEMBL3988442, “University of Dundee, Small-Polar-MMV Screening Library” (2021).
Screen size: about 48,000 compounds; about 13,000 (27%) showed an effect of 50% or more. The list shows a part of the results.

System: Wolbachia pipientis
Assay: Anti-Wolbachia Cell-Based Screen
Format: functional
Parameters: scale not given: in the data most compounds retested in dose-response had high values
Settings: 5 µM

| Structure (SMILES) | Percent Effect [%] |
| --- | --- |
| CCOC1COC2(CCN(c3ccccn3)CC2)C1.O=C(O)C(F)(F)F (stereo unspecified) | 106.9 |
| Cc1cnc(N2C[C@@H]3[C@@H](C2)OCC(=O)N3CC(C)C)nc1.O=C(O)C(F)(F)F | -17.14 |
| CCn1cc(CN2CC3CCCN3C[C@H]2C)c(C)n1 (stereo partly specified) | -10.13 |
| CC(C)c1nc(C(=O)N2CCc3ccccc3C2C(=O)O)cs1 (stereo unspecified) | -0.5058 |
| CCCn1cnc2c1CN(S(=O)(=O)c1ccc(F)cc1)[C@H](C(=O)OC)C2 | -2.883 |
| O=C1CC[C@@H](C(=O)N2CCc3[nH]nc(COc4cccc(Cl)c4)c3C2)N1 | 3.497 |
| CSCC(=O)N1CCOC(c2nc(C)n[nH]2)C1 (stereo unspecified) | 81.74 |
| CC1N(C)C(=O)COC12CCN(C(=O)Cc1ccsc1)CC2 (stereo unspecified) | 1.71 |
| Cc1ccc(S(=O)(=O)NC[C@H]2OC[C@@H](NCc3ccccc3)[C@@H]2O)cc1 | -16.71 |
| CCN(CC)c1ccc2ccc(C(=O)N(C)C)cn12 | -16.77 |
| O=C(Nc1ccnc(OC2CCOC2)c1)c1cc(F)ccc1F (stereo unspecified) | -0.1893 |
| CN(C)S(=O)(=O)N1CC(c2ccnc(Nc3ccccn3)n2)C1 | 81.46 |
| CCc1cnc(N2CC[C@H]3[C@@H]2CCC(=O)N3c2cccnc2)nc1.O=C(O)C(F)(F)F.O=C(O)C(F)(F)F | 93.01 |
| CNC(=O)CCNC(=O)c1ccccc1N1CCOCC1 | -6.711 |
| O=C(c1ccc(-n2ccnc2)nn1)N1CCCCC1Cn1cccn1 (stereo unspecified) | -18.3 |
| Cc1ccc(CNC2CCc3nc(C(C)C)nn3C2)o1 (stereo unspecified) | 110.7 |
| CCOc1ccc(NC(=O)c2cc(C)c(C)o2)cc1CO | -26.64 |
| O=C(c1cn(CC(=O)N2CCc3[nH]cnc3C2)c2ccccc12)C1CC1 | 1.32 |
| CC(=O)N1CCCN(C2CCCCc3ccccc32)CC1 (stereo unspecified) | 16.59 |
| OC(CNc1ccc(Cl)cn1)CN1CCOCC1 (stereo unspecified) | -5.222 |
| O=C1CCCN1C1CCN(S(=O)(=O)CCOc2ccc(F)cc2)CC1 | 0.4633 |
| COCCN1CCN(CC(=O)NC2(C#N)CCCC2)CC1C (stereo unspecified) | 16.28 |

| Structure (SMILES) | Percent Effect [%] |
| --- | --- |
| CCN1C(=O)C2(CCCCC2)NC1c1cc(C#N)n(C)c1C (stereo unspecified) | 8.458 |
| COCC(C)NC(=O)c1nnn(-c2ccc(F)cc2)n1 (stereo unspecified) | -1.834 |
| Cc1ncsc1CN1CCOC(C)(C(=O)N2CCOCC2)C1 (stereo unspecified) | 106.3 |
| Oc1cc(CNCCCN2CCCC2)nc2ccc(F)cc12 | 15.84 |
| Cc1ccc(NCc2ccccc2C#N)cc1-n1cnnn1 | 14 |
| CN(c1ccc(OCc2cnc(Cl)s2)cc1)S(C)(=O)=O | 2.089 |
| CC(O)(CCc1ccccc1)CNC(=O)c1ccsc1 (stereo unspecified) | 16.96 |
| CCS(=O)(=O)NCC1OCCc2cn(CC3CCOCC3)nc21 (stereo unspecified) | -7.17 |
| CC(C)[C@@H]1CN(C(=O)c2ccsc2)C[C@H]1C(=O)O | 124.9 |
| COCCn1c(=O)n(C)c(=O)c2ccc(C3CCC(CN)CC3)nc21.Cl (stereo unspecified) | 114.4 |
| CCOc1cccc(CN2CCCC(Nc3ccc(F)cc3)C2)c1O (stereo unspecified) | -11.06 |
| CC(C(=O)N1CCCC1)N1CCC(c2nccn2CC2CCC2)CC1 (stereo unspecified) | -1.675 |
| CC(NC(=O)N1CCC2(C1)OCCO2)c1ccc(F)cc1Cl (stereo unspecified) | -14.1 |
| O=C(O)C(F)(F)F.O=C(c1ccc(F)cc1)N1CCC2(CCN(Cc3ccccn3)C2=O)C1 (stereo unspecified) | 89.07 |
| Cc1cc(C)n(C2CCN(C(=O)c3cn4ccsc4n3)C2)n1 (stereo unspecified) | -17.41 |
| Cc1noc(C)c1CN(C)CC1CCCN1c1cccnn1 (stereo unspecified) | -0.05919 |
| CN(C(=O)CCc1ccncc1)C1CCCN(CCc2ccccc2)C1 (stereo unspecified) | -4.229 |
| CCN1C(=O)C2(CCOCC2)c2cc(NC(=O)c3ccco3)ccc21 | 4.939 |
| CCNC(c1cccnc1)c1cc(C)cc(C)c1 (stereo unspecified) | 1.12 |
| CCOc1nc2cnccc2n(CC(=O)NCc2ccco2)c1=O | 96.93 |
| O=C(c1ccc(-n2cccn2)cc1Cl)N1CCCC(O)(CO)C1 (stereo unspecified) | -12.88 |
| NC(=O)N1CCCC(C(=O)NCCOc2ccc(F)c(F)c2)C1 (stereo unspecified) | -0.02905 |

| Structure (SMILES) | Percent Effect [%] |
| --- | --- |
| CC(C)N1CCOC(CC(=O)N2CCCN(c3ccc(F)cc3)CC2)C1 (stereo unspecified) | 103.5 |
| Cn1cnnc1C1CCN(c2nc3ccccc3o2)CC1 | -4.492 |
| O=c1ccc(-n2ccnc2)nn1CCNS(=O)(=O)c1ccccc1Cl | -3.668 |
| CCN1CC(C(=O)N2CC(Oc3ccccc3Cl)C2)CCC1=O (stereo unspecified) | -27.16 |
| CC(=O)c1ccc(C(=O)N2C[C@@H](CN3CCCC3)[C@@H](CO)C2)cc1 | -35.7 |
| Cc1c(NCCOCC(F)(F)F)cccc1C(=O)N1CCCC1 | 1.47 |
| CC(=O)N1CCCC1c1nccnc1Nc1ncccn1 (stereo unspecified) | 114.6 |
| CC1CCN(C(=O)C2(Cc3cc(C4CCOC4)no3)CCNCC2)CC1.Cl (stereo unspecified) | 189.1 |
| c1ccc(-c2n[nH]c(CCNc3nnc(C4CCC4)o3)n2)cc1 | -23.29 |
| CCN(CC)C(C(=O)NCc1ccc(N2CCCC2)nc1)C(C)C (stereo unspecified) | 0.1706 |
| CCOCCN1CCN(c2ncccc2C#N)CC1CC (stereo unspecified) | 98.03 |
| CS(=O)(=O)NC1CCCN(C(=O)c2cccnc2)C1 (stereo unspecified) | 108.4 |
| CN(Cc1ccccc1)c1ncccc1CNC1CCC1 | -23.22 |
| O=C(CC1CC1)N[C@@H]1CN(Cc2nccs2)C[C@@H]2CCCO[C@@H]21 | -7.838 |
| Cc1noc(CN(C)Cc2ccc3c(c2)OCO3)n1 | 95.73 |
| CCNc1ccnc(N2Cc3cnn(Cc4ccc(F)cc4)c3C2)n1 | -10.41 |
| CCN1CC(C(=O)NCc2cccc(SC)c2)CC1=O (stereo unspecified) | -13.72 |
| O=C(Cn1cc(-c2ccccc2)ncc1=O)Nc1nnc[nH]1 | -2.785 |
| CN(Cc1ccncc1)C1COC2(CCN(c3ncc(F)cn3)CC2)C1.O=C(O)C(F)(F)F.O=C(O)C(F)(F)F (stereo unspecified) | -12.58 |
| O=C(NCCn1ccnc1)N1CCCN(Cc2cccs2)CC1 | 115.6 |
| CN(C)CCN1C(=O)CCC12CCCN(C(=O)c1cccnc1)CC2.O=C(O)C(F)(F)F.O=C(O)C(F)(F)F (stereo unspecified) | 104.4 |
| COC(=O)CCC(=O)N1CCc2nc(C(=O)N(C)C)sc2CC1 | -18.4 |

| Structure (SMILES) | Percent Effect [%] |
| --- | --- |
| CCN1CC(C(=O)NC(C)(C)CC(C)(C)C)CC1=O (stereo unspecified) | 2.297 |
| O=C1CC(N(C(=O)Cc2csc(-c3ccccc3)n2)C2CC2)C(=O)N1 (stereo unspecified) | 1.029 |
| CC(C)N[C@@H]1CO[C@H](CNC(=O)c2ccccc2)[C@H]1O | -5.064 |
| Cl.Fc1ccc(Cc2cnc(C3CCCN3)cn2)cc1 (stereo unspecified) | 101.6 |
| CN(Cc1ccccc1)c1ncccc1CNC1CCCC1 | -55.14 |
| Cc1nc(C2CCCN2CCOCC2CC2)no1 (stereo unspecified) | 95.01 |
| CCCNC(=O)CCc1ccnc2ccccc12 | -4.736 |
| Cn1ccnc1CN1CCCCC1c1nc(-c2ccccc2)no1 (stereo unspecified) | 18.03 |
| COc1ccc(-c2cc(C(=O)NCCCn3ccnc3C)n(C)n2)cc1 | 159.9 |
| Cn1c(CN2CCC(OCc3cccnc3)CC2)cc2ccccc21 | -15.6 |
| CN(Cc1cccc2cnccc12)C(=O)CCc1n[nH]c2c1CCCC2 | 113.4 |
| CN(Cc1ccc(N(C)C)cc1)C(=O)NCc1nnc2n1CCC2 | 115.6 |
| CSCCC(=O)N1C[C@@H](C)[C@](O)(C(C)C)C1 | 109.4 |
| CC1CCCN(CCNC(=O)c2ccn(-c3cccc(F)c3)n2)C1 (stereo unspecified) | 71.46 |
| COc1c(CNCCNC(=O)c2ccco2)c(C)nn1C | 8.194 |
| CCNc1nc(-c2cccnc2)c(-c2ccnc(NCCO)n2)s1 | 103.5 |
| CNC(=O)COc1ccc(CNCc2ccc(F)cc2F)cc1 | -7.839 |
| COCc1c(C(=O)N2CCCC(N(C)Cc3ccccc3)C2)noc1C (stereo unspecified) | 2.95 |
| CCOc1cccc2c1OCC(C(=O)NS(=O)(=O)c1cncc(Br)c1)=C2 | 125.8 |
| CCc1nccn1C1CCCN(C(=O)Cc2n[nH]c3ccccc23)C1 (stereo unspecified) | -2.139 |
| CNc1nc(C)cc(NCc2cc(C)cc3c(C)c(C)[nH]c23)n1 | -6.475 |
| CC(C)(C)c1n[nH]c(C2CN(C(=O)CCC3CC3)CCO2)n1 (stereo unspecified) | -7.383 |

| Structure (SMILES) | Percent Effect [%] |
| --- | --- |
| CC(C)(C)n1ncc2c(=O)[nH]c(N3CCN(CCO)CC3)nc21 | 1.466 |
| N#Cc1c(C2CC2)cc(-c2ccc(O)cc2)nc1N | -0.3878 |
| Cc1ccc(CNCc2cccc3cn[nH]c23)c(OC2CCOC2)c1 (stereo unspecified) | 1.328 |
| O=C(NCC1CC1)Nc1cnc2cc(Cl)ccc2c1O | -14.95 |
| O=C(c1cc(Cl)c2c(c1)OCCO2)N1CCCC(n2cncn2)C1 (stereo unspecified) | -4.605 |
| CN(C)c1ccc(CNC(=O)NCCc2ccccn2)cn1 | 91.3 |
| COc1ccccc1C(=O)N1CCCC1Cn1cc(C)cn1 (stereo unspecified) | -4.126 |
| Cc1cnn(CCNCC(=O)NCC2(c3ccccc3)CCC2)c1 | 6.79 |
| CC1CCC(NC(=O)Nc2ccc(CC(=O)N(C)C)cc2)CC1 (stereo unspecified) | 5.136 |
| Cc1nnc(CN2CCN(Cc3nccn3C)CC2)n1C | -10.76 |
| Cc1ccc(C(=O)N2CC[C@H]3[C@@H]2CCC(=O)N3c2cccnc2)o1.O=C(O)C(F)(F)F | -21.39 |
| COCCN1CCN(Cc2c(C3CCNCC3)[nH]c3ncccc23)CC1.Cl | 66.52 |
| COc1ccc(C2CCCN2Cc2ccc(S(=O)(=O)N(C)C)o2)cc1 (stereo unspecified) | 151.6 |
| CCc1nccn1-c1cncc(C2CCCN2Cc2ccccc2)n1 (stereo unspecified) | 119.3 |
| CC(Sc1nnc(C2CC2)n1CC(N)=O)c1ccc(Cl)cc1 (stereo unspecified) | 0.3539 |
| CCn1c(CN2CCCC2)nnc1C1CCN(Cc2ccncc2)CC1 | -5.506 |
| COc1cccc(C(=O)N2C[C@@H](CN(C)CCO)[C@@H](CO)C2)c1C | -4.304 |
| CCCS(=O)(=O)N1CCC(NC(=O)c2cc(C)c(CC)s2)CC1 | 4.17 |
